The results in this text go back to PubChem BioAssay.

The source made the active and inactive calls.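 The calls were made as follows: active = inhibition above 20% together with a positive visual image hit; inconclusive = visual image hit but inhibition not above 20%; inactive = no visual image hit.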

The nature of the test: inhibitors of TNFa-induced NFkB p65 translocation, primary screen, imaging, HUVEC, MLSMR starter and 10KST1 sets (AID 438).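 Also: compound added about 3h40 before a 20 min TNFalpha stimulation.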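 As to inhibition: signal is the nuclear over cytoplasmic p65 intensity ratio per well.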 The note with it: HUVEC TNFa-induced p65 nuclear translocation; cell count: measured here: nuclei count (cytotoxicity indicator), at 2.08 µM; inhibition: at 2 µM, stronger effect = higher value, 0% TNFa-plus-vehicle, 100% no-TNFa wells.
Broadly, the inhibition is the drop in the measured response relative to a control, in per cent. For `CN(C)S(=O)(=O)c1ccc(C(=O)N2CCCC2c2nc3ccccc3s2)cc1` (stereo not given), the inhibition is -9.4% (inactive) and the cell count was 475.

On to `CC1=C(C(=O)OC(C)C)C(C2CC=CCC2)NC(=O)N1` (stereo not given), for which the cell count was determined as 306 and the inhibition is 2% (inactive).

Turning to `COc1ccc(OC)c(C2CC(=O)NC(SC)=C2C#N)c1` (stereo not given), the inhibition is -9.6% (inactive) and the cell count amounted to 662.

As to `CC1(C(=O)NC2CCCCC2)CCC(=O)N1Cc1cccs1` (stereo not given), the cell count amounted to 803 and the inhibition was -0.6% (inactive).

Regarding `NC(=O)c1c(NC(=O)Cc2cccs2)sc2c1CCC2`, the cell count came out at 537 and the inhibition is -17.1% (inactive).

As to `CC(=O)Nc1cccc(NC(=O)C2CCCN2C(=O)Nc2ccc(C)cc2)c1` (stereo not given), the cell count amounted to 789 and the inhibition is -3.2% (inactive).

For the compound `COc1ccc2[nH]c(=O)c(CN(CCO)S(=O)(=O)c3ccc4c(c3)OCCO4)cc2c1`, the cell count worked out at 539 and the inhibition is -7.5% (inactive).

For `Cn1c(=O)c2c(nc(NCC3CCCO3)n2C)n(C)c1=O` (stereo not given), the inhibition was 0.2% (inactive) and the cell count was 314.

`COc1cccc(-c2csc3nc[nH]c(=O)c23)c1`: the cell count amounted to 517 and the inhibition was 4.9% (inactive).

For the compound `COC(=O)Cn1c2ccccc2c2nc(C)sc21`, the cell count is 350 and the inhibition was 11.4% (inactive).

`CCOC(=O)c1ccc(-n2c(C)nc3c(cnn3-c3ccccc3C)c2=O)cc1`: the inhibition was 6.9% (inactive) and the cell count worked out at 654.

As to `Cc1ccc(S(=O)(=O)C2(C(=O)Nc3cccnc3)CC2)cc1`, the cell count amounted to 579 and the inhibition was 8.8% (inactive).

As for `CC(=O)N1CCN(S(=O)(=O)c2ccc(S(=O)(=O)NC3CC3)cc2)CC1`, the cell count was determined as 716 and the inhibition is -8.1% (inactive).

On to `COc1ccc(CCNc2oc(-c3ccccc3OC)nc2C#N)cc1`, for which the cell count was found to be 216 and the inhibition is -4.3% (inactive).

As to `COc1ccc(-n2c(Cc3cccn3C)nnc2SCC(=O)Nc2cccc(Cl)c2)cc1`, the inhibition is 36.1% (active) and the cell count worked out at 583.

As to `COc1ccc(OC)c(-n2nnnc2SCC(=O)NCc2ccc3c(c2)OCO3)c1`, the inhibition is -12.5% (inactive) and the cell count was 324.

With `CC1CCc2nn(CC(=O)NCc3ccc(F)cc3)cc2C1` (stereo not given), the cell count stood at 919 and the inhibition was 1.2% (inactive).

`CC1CN(C2CCCCC2)c2nc3c(c(=O)[nH]c(=O)n3C)n2C1` (stereo not given): the cell count is 234 and the inhibition is -2% (inactive).

As to `Cc1ccc(Nc2nc(Oc3ccc(=O)[nH]n3)nc(N(C)C)n2)cc1`, the inhibition was 2.8% (inactive) and the cell count was determined as 377.

For the compound `O=C(Nc1ccc(F)cc1)N(Cc1ccco1)Cc1cc2cc3c(cc2[nH]c1=O)OCO3`, the inhibition was 4.5% (inactive) and the cell count was found to be 473.

For the compound `COc1cccc(C(=O)Nc2c(C(N)=O)oc3ccccc23)c1`, the cell count amounted to 702 and the inhibition is -14.6% (inactive).

For `O=C(C1CCCN1S(=O)(=O)c1cccc2cccnc12)N1CCn2c1nc1ccccc12` (stereo not given), the inhibition is -1.1% (inactive) and the cell count was 626.

For the compound `O=C(NCCSCc1ccco1)Nc1cccc(Cl)c1`, the cell count turned out to be 502 and the inhibition was 3.6% (inactive).

Consider `CC(=O)Nc1nc2c(c3c1c(=O)oc1ccccc13)CC(C)CC2` (stereo not given), for which the cell count came to 509 and the inhibition is -11.6% (inactive).

On to `O=c1/c(=C/c2ccco2)sc2nc(-c3ccccc3Br)nn12`, for which the inhibition was 0.2% (inactive) and the cell count came out at 343.

Regarding `CCOC(=O)Cn1c(S(=O)(=O)Cc2ccccc2)nc2ccccc21`, the cell count turned out to be 811 and the inhibition was 5.5% (inactive).

Take `CCn1c(SCC(=O)Nc2ccccc2F)nc2c(c1=O)SC(C)C2` (stereo not given): the cell count amounted to 339 and the inhibition was -2.2% (inactive).

For the compound `Nc1cccc2c1C(=O)N(c1ccccc1)C2=O`, the cell count was 560 and the inhibition is 1.8% (inactive).

Turning to `COCCn1c(=O)[nH]c2cc(C(=O)N3CCN(Cc4ccc5c(c4)OCO5)CC3)ccc2c1=O`, the inhibition is -1.6% (inactive) and the cell count is 742.

Regarding `O=C(Cn1nnc(-c2ccc(S(=O)(=O)N3CCCC3)cc2)n1)NCC1CCCO1` (stereo not given), the inhibition is -6.9% (inactive) and the cell count was determined as 374.

`O=C(CN(Cc1ccco1)C(=O)c1cc(=O)[nH]c2ccccc12)Nc1ccccc1Br`: the inhibition is -22.4% (inactive) and the cell count worked out at 498.

For `c1nc(NCC2(N3CCOCC3)CCCCC2)c2ccsc2n1`, the inhibition is 17.8% (inactive) and the cell count was 303.

On to `CC1CCCN(S(=O)(=O)c2ccc(C(=O)Nc3nnc(-c4ccccc4Cl)o3)cc2)C1` (stereo not given), for which the cell count was determined as 687 and the inhibition was -2.8% (inactive).

Consider `O=C(OCN1C(=O)c2ccccc2C1=O)c1ccc2c(=O)n3c(nc2c1)CCC3`, for which the cell count turned out to be 380 and the inhibition was -26.1% (inactive).

Take `Cc1cc(C)n2nc(SCc3nc4ccccc4[nH]3)nc2n1`: the inhibition is -6.3% (inactive) and the cell count stood at 789.

On to `Cc1ccc(S(=O)(=O)NCCSc2nnnn2-c2ccc(C(N)=O)cc2)cc1`, for which the cell count was 650 and the inhibition is -2.6% (inactive).

`CC1(C)Cc2c(sc3c2c(=N)n(Cc2ccco2)c(=O)n3Cc2ccccc2)CO1`: the inhibition is -10.7% (inactive) and the cell count was 790.

Take `CC1=C(C(=O)NCc2ccccn2)C2(CCC(C)CC2)OC1=O` (stereo not given): the cell count was 759 and the inhibition is -5% (inactive).

As to `Cc1nnc(SC(=O)N2c3ccccc3Sc3ccccc32)s1`, the cell count was 348 and the inhibition is 12% (inactive).

Turning to `Cc1ccnc(NC(=O)C2CCCN(S(=O)(=O)c3cnc[nH]3)C2)c1` (stereo not given), the cell count is 526 and the inhibition was -2.4% (inactive).
